Assay results published in PubChem BioAssay (Tox21).
Inconclusive results are not listed. Active and inactive are the calls of the source. Unless noted, calls come from the whole dose curve; as a rule, active = well fitted curve in the direction sought with a large enough effect in the repeat runs; inconclusive = weak or mixed curves; inactive = no such curve, though single readings can be large; an effect the other way counts as inactive or inconclusive.

What was measured:
[1] = qHTS assay to identify small molecule agonists of the peroxisome proliferator-activated receptor delta (PPARd) signaling pathway - cell viability counter screen (AID 743211); note: nearly all actives have a fitted effect of over 55% in size; note: potency is the fitted concentration of half-maximal effect
In short: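 Counter screen for cytotoxicity run in parallel with the PPARd reporter screen. Beta-lactamase reporter HEK293H cells exposed to compounds 17 h; ATP-based CellTiter-Glo luminescence quantified viability.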

[2] = target: Peroxisome proliferator-activated receptor delta (Homo sapiens) (UniProt Q03181); experiment: qHTS assay to identify small molecule agonists of the peroxisome proliferator-activated receptor delta (PPARd) signaling pathway (AID 743212; calls by dose curve)
Sequence of Peroxisome proliferator-activated receptor delta (Homo sapiens) (Q03181 whole entry, looked up): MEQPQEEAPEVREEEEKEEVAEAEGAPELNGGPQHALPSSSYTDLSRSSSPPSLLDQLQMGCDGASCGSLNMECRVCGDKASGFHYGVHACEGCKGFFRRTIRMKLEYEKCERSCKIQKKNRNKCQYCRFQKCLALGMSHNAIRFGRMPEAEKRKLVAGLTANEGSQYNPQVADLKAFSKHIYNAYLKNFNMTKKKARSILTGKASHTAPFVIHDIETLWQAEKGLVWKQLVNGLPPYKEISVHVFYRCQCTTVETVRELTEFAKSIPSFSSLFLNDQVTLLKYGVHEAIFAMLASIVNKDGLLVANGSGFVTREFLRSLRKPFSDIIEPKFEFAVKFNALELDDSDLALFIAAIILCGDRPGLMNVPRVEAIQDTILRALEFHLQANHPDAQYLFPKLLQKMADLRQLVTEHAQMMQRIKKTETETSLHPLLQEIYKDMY
In short: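 GeneBLAzer PPARd UAS-bla HEK293H cells (beta-lactamase reporter under UAS control), plated and rested 5 h at 37 C, then exposed to compounds in DMSO at 37 C; LiveBLAzer B/G FRET substrate added, 2 h room temperature, fluorescence read.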

[3] = qHTS assay to identify small molecule antagonists of the peroxisome proliferator-activated receptor delta (PPARd) signaling pathway - cell viability counter screen (AID 743213); note: nearly all actives have a fitted effect of over 50% in size; note: potency is the fitted concentration of half-maximal effect
In short: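 PPARd-bla HEK293H cells (3000/well) got compound plus 300 nM L165041 agonist for 17 h at 37 C. Viability in the same wells came from CellTiter-Glo luminescence after 30 min at room temperature.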

[4] = target: Peroxisome proliferator-activated receptor delta (Homo sapiens) (UniProt Q03181); experiment: qHTS assay to identify small molecule antagonists of the peroxisome proliferator-activated receptor delta (PPARd) signaling pathway (AID 743215; active = well fitted inhibition curve with a large enough effect in the signal ratio in the repeat runs, not every such curve was filed as active; the % refers to the signal ratio;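 note: cells stimulated with agonist L165041 at 300 nM final during compound exposure; series mostly up to about 62 µM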)
In short: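 Read-out is beta-lactamase FRET fluorescence, measured 2 h after substrate addition at room temperature. Beforehand, UAS-bla HEK293H cells carrying the PPARd reporter were exposed to compounds with L165041 at 300 nM final for 17 h at 37 C.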

[5] = qHTS assay to identify small molecule agonists of the farnesoid-X-receptor (FXR) signaling pathway - cell viability counter screen (AID 743218); note: nearly all actives have a fitted effect of over 45% in size
In short: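 HEK 293T FXR-bla cells; 5 h pre-incubation, 16 h compound exposure at 37 C; LiveBLAzer substrate 2 h RT, then CellTiter-Glo 30 min RT, luminescence.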

[6] = target: Vitamin D3 receptor (Homo sapiens) (UniProt P11473); experiment: qHTS assay to identify small molecule agonists of the vitamin D receptor (VDR) signaling pathway (AID 743222; calls by dose curve)
Sequence of Vitamin D3 receptor (Homo sapiens) (P11473 whole entry, looked up): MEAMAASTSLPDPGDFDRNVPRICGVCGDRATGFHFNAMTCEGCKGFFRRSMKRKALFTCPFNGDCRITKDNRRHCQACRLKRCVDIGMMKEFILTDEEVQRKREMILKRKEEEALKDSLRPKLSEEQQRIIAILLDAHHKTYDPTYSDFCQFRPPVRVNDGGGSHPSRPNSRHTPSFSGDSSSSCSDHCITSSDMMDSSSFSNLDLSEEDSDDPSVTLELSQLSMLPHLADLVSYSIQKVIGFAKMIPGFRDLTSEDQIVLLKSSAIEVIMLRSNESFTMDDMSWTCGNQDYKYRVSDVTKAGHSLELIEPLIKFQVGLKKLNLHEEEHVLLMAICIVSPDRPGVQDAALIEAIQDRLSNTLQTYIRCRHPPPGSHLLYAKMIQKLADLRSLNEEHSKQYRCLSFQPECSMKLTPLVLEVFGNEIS
In short: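 VDR-bla cells, 2,000/well; 4 h preincubation 37C; cpd (DMSO) 16 h; LiveBLAzer B/G substrate 2 h RT; fluorescence intensity read.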

[7] = target: Vitamin D3 receptor (Homo sapiens) (UniProt P11473); experiment: qHTS assay to identify small molecule antagonists of the vitamin D receptor (VDR) signaling pathway (AID 743223; active = well fitted inhibition curve with a large enough effect in the signal ratio in the repeat runs, not every such curve was filed as active; the % refers to the signal ratio)
In short: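 Cells carrying a VDR-driven beta-lactamase reporter (VDR-bla) were co-treated with compound and 3 nM final 1alpha,25-dihydroxyvitamin D3 for 16 h at 37C; reporter activity was measured as FRET substrate fluorescence after 2 h at room temperature.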

[8] = qHTS assay to identify small molecule agonists of the vitamin D receptor (VDR) signaling pathway - cell viability counter screen (AID 743224); note: series mostly up to about 63 µM; nearly all actives have a fitted effect of over 50% in size
In short: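 Luminescence from CellTiter-Glo, read after 30 min at room temperature, reports viability of VDR-bla cells treated with compounds for 16 h at 37C in the wells used for the beta-lactamase FRET read.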

[9] = qHTS assay to identify small molecule antagonists of the vitamin D receptor (VDR) signaling pathway - cell viability counter screen (AID 743225); note: nearly all actives have a fitted effect of over 50% in size
In short: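 HEK293T VDR-bla; cpd + 1a,25-(OH)2D3 3 nM final, 16 h 37C/5% CO2; B/G FRET substrate 2 h RT; then CellTiter-Glo 30 min RT, luminescence.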

[10] = qHTS assay to identify small molecule agonists of the NFkB signaling pathway - cell viability counter screen (AID 1159515; calls by dose curve; note: series mostly up to about 61 µM; nearly all actives have a fitted effect of over 55% in size)
In short: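 Luminescence from CellTiter-Glo (30 min, room temperature) gives viability, measured in the same wells as the beta-lactamase reporter read. Cells were NFkB-bla ME-180, 2,000 per well, treated 5 hr with compounds.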

[11] = qHTS assay to identify small molecule agonists of the endoplasmic reticulum stress response signaling pathway (AID 1159516; active = well fitted activation curve with a large enough effect in the signal ratio in the repeat runs, not every such curve was filed as active; the % refers to the signal ratio)
In short: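 Read-out is beta-lactamase cleavage of a FRET substrate (405 nm excitation; 460 and 530 nm emissions) in ESRE-bla HeLa cells after a 5 hr compound exposure at 37 C. Substrate incubation ran 2 hr at room temperature.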

[12] = qHTS assay to identify small molecule agonists of the endoplasmic reticulum stress response signaling pathway - cell viability counter screen (AID 1159517; calls by dose curve;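 note: HeLa cells carrying an ER stress response element beta-lactamase reporter; series mostly up to about 61 µM; nearly all actives have a fitted effect of over 50% in size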)
In short: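 Luminescence readout: CellTiter-Glo, 30 min RT, same wells as the ESRE-bla reporter read. HeLa ESRE-bla, 1,500 cells/well, o/n 37 C; cpd 5 hr 37 C/5% CO2.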

[13] = qHTS assay to identify small molecule antagonists of the retinoid-related orphan receptor gamma (ROR-gamma) signaling pathway - cell viability counter screen (AID 1159520); note: nearly all actives have a fitted effect of over 50% in size
In short: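 Tet-on ROR gamma CHO cells (1,000/well) were plated 4 hr, given compounds in DMSO for 2 hr at 37 C, then induced with 1 uM final doxycycline for 16 hr. Viability was read as ATP by CellTiter-Glo luminescence after 30 min.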

[14] = qHTS assay to identify small molecule agonists of the AP-1 signaling pathway - cell viability counter screen (AID 1159525; calls by dose curve; note: nearly all actives have a fitted effect of over 55% in size)
In short: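 ME-180 AP-1-bla, 2500 cells/well, Opti-MEM + 0.5% dialyzed FBS; overnight 37 °C; cpd 15-pt titration, 5 h 37 °C; CellTiter-Glo 30 min RT; luminescence read; normalised to TOAB and DMSO controls.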

[15] = qHTS assay to identify small molecule agonists of the AP-1 signaling pathway (AID 1159526; calls by dose curve)
[16] = target: Retinoic acid receptor RXR-alpha (Homo sapiens) (UniProt P19793); experiment: qHTS assay to identify small molecule agonists of the RXR signaling pathway (AID 1159527; calls by dose curve; note: nearly all actives have a fitted effect of over 35% in size)
Sequence of Retinoic acid receptor RXR-alpha (Homo sapiens) (P19793 whole entry, looked up): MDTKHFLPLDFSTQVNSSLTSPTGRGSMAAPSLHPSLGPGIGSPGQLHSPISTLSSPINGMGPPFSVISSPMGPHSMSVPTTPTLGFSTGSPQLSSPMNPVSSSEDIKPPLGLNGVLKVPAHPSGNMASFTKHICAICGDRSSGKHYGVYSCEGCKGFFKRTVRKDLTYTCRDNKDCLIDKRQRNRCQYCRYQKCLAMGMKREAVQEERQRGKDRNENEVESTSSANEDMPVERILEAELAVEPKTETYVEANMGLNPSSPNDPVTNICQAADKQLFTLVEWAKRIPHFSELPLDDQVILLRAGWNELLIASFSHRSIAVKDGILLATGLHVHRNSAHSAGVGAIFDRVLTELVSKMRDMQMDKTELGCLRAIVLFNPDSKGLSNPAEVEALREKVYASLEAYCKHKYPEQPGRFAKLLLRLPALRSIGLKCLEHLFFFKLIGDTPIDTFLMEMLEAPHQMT
In short: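 Cells plated at 2,000/well, rested 5 hr at 37 C, pin-dosed with DMSO compound solutions, incubated 16 hr, then loaded with B/G FRET substrate for 2 hr at RT before dual-emission fluorescence reading.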

[17] = target: Nuclear receptor ROR-gamma (Homo sapiens) (UniProt P51449); experiment: qHTS assay to identify small molecule antagonists of the retinoid-related orphan receptor gamma (ROR-gamma) signaling pathway (AID 1159521)
In short: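 Cells were plated, rested 4 h at 37 C, exposed to compounds for 2 h, then given 1 uM final doxycycline hyclate to induce RORγ expression. After 16 h, ONE-Glo luminescence from the ROR response element reporter was measured.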

[18] = qHTS assay to identify small molecule antagonists of the farnesoid-X-receptor (FXR) signaling pathway - cell viability counter screen (AID 743221; active = well fitted cell-killing curve with a large enough effect in the repeat runs, not every such curve was filed as active; note: nearly all actives have a fitted effect of over 50% in size)
In short: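 Multiplexed counter screen: viability of FXR-bla HEK 293T cells under agonist stimulation by chenodeoxycholic acid (50 uM, final) and test compound for 16 h at 37 C, measured by CellTiter-Glo luminescence in the reporter wells.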

[19] = target: Bile acid receptor (Homo sapiens) (UniProt Q96RI1); experiment: qHTS assay to identify small molecule antagonists of the farnesoid-X-receptor (FXR) signaling pathway (AID 743217; active = well fitted inhibition curve with a large enough effect in the signal ratio in the repeat runs, not every such curve was filed as active; the % refers to the signal ratio)
Sequence of Bile acid receptor (Homo sapiens) (Q96RI1 whole entry, looked up): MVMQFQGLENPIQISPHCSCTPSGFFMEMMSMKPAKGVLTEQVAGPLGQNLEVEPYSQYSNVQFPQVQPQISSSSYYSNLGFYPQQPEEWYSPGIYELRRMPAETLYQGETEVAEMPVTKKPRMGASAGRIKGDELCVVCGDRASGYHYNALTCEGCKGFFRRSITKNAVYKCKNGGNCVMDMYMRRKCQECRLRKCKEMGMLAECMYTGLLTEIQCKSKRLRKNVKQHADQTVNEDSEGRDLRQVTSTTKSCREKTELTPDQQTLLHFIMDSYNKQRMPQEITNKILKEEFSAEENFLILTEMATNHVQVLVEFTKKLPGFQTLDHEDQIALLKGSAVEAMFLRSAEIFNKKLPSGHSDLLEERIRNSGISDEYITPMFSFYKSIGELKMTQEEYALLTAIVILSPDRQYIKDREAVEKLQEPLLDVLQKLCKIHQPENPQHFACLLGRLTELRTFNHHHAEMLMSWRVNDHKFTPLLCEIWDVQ
In short: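 HEK 293T FXR-UAS-bla, 5000 cells/well; compound + CDCA 50 uM final; 16 h, 37 °C; B/G FRET substrate 2 h RT; fluorescence.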

[20] = target: Bile acid receptor (Homo sapiens) (UniProt Q96RI1); experiment: qHTS assay to identify small molecule agonists of the farnesoid-X-receptor (FXR) signaling pathway (AID 743220; active = well fitted activation curve with a large enough effect in the signal ratio in the repeat runs, not every such curve was filed as active; the % refers to the signal ratio)
In short: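 Beta-lactamase reporter under UAS control in GeneBLAzer FXR HEK 293T cells (5000/well) measured with LiveBLAzer FRET substrate after 2 h at room temperature. Compound exposure lasted 16 h at 37C.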

Measured: Potency

COC(=O)CC(=O)OC
not listed: [17] | [18] | [19] | [20]
inactive: all other assays above

CC(C)(Oc1ccc(Cl)cc1)C(=O)O
not listed: [5] | [12] | [16] | [18] | [19] | [20]
inactive: all other assays above

Oc1ccc(C(c2ccc(O)cc2)C(Cl)(Cl)Cl)cc1
inactive: [18] | [6] | [10] | [11] | [12] | [13] | [14] | [15]
active: [1] 54.9 µM | [3] 38.9 µM

CC(C)(C)c1cccc(C(C)(C)C)c1O
not listed: [5] | [6] | [7] | [16] | [17] | [18]
inactive: all other assays above

C=CC(=O)OCCCC
not listed: [11]
inactive: all other assays above

COc1ccc(C(=O)c2ccccc2O)c(O)c1
not listed: [6] | [7] | [12] | [19] | [20]
inactive: all other assays above

FC(F)(F)C(Cl)Br (centres undefined)
not listed: [6] | [7] | [12] | [17] | [19] | [20]
inactive: all other assays above

IC(I)I
not listed: [6] | [7] | [12] | [15] | [16]
inactive: all other assays above

c1ccc2c(c1)ccc1ncccc12
not listed: [2] | [6] | [7] | [12] | [16] | [19] | [20]
inactive: all other assays above

Cc1ccc(S(=O)(=O)NCl)cc1
not listed: [6] | [7] | [12] | [16] | [18] | [19] | [20]
inactive: all other assays above

CCCN1C=CN(C)C1
not listed: [12] | [17] | [18]
inactive: all other assays above

O=C(O)c1cc(=O)[nH]c(=O)[nH]1
not listed: [5] | [6] | [7] | [12] | [19] | [20]
inactive: all other assays above

CN(C)C
not listed: [2] | [4] | [5] | [7] | [17] | [19] | [20]
inactive: all other assays above

CCOC(=O)C(C)Oc1ccc(Oc2cnc3cc(Cl)ccc3n2)cc1 (centres undefined)
not listed: [7] | [12] | [16] | [18]
inactive: all other assays above

Cc1ccc(/C(=C\CN2CCCC2)c2ccccn2)cc1
not listed: [3] | [15] | [16] | [17] | [18] | [19] | [20]
inactive: all other assays above

C=CCNCC=C
not listed: [2] | [4] | [12] | [16] | [17]
inactive: all other assays above

CC(C)[C@@H]1CC[C@@H](C)CC1=O
inactive: [1] | [3] | [5] | [8] | [9] | [10] | [11] | [13] | [14] | [15] | [16]

C1CN(SSN2CCOCC2)CCO1
not listed: [5] | [6] | [7] | [12] | [13] | [15] | [16] | [17]
inactive: all other assays above
